Here are results for seven compounds from PubChem BioAssay (NCI).

What all share (experiment): NCI-60 one-dose screen, 48 h (100 = growth as untreated, 0 = no growth, -100 = all killed)
Holding throughout (settings): 10 µM unless noted

The subject of assay [1] is DU-145 prostate.
Assay [2] has as its system K-562 leukemia.
Assay [3] has as its system MALME-3M melanoma.
The subject of assay [4] is MDA-MB-231 breast.
In assay [5] the test system is RXF 393 renal.
For assay [6], the system named is SF-268 CNS.
The test system of assay [7] is SF-295 CNS.
Assay [8] deals with SF-539 CNS.
The subject of assay [9] is UACC-257 melanoma.
The test system of assay [10] is M14 melanoma.
Assay [11] concerns HCT-15 colon.
In assay [12] the test system is HT29 colon.
Assay [13] has as its system SNB-75 CNS.
The subject of assay [14] is SNB-19 CNS.
The subject of assay [15] is U251 CNS.
Assay [16] deals with PC-3 prostate.
Assay [17] has as its system SK-MEL-5 melanoma.
In assay [18] the test system is UACC-62 melanoma.
The test system of assay [19] is LOX IMVI melanoma.
Assay [20] relates to SK-MEL-28 melanoma.

Compounds without any hit were thinned out: in the full panel of roughly 83,000, 20% have a hit.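 Method: cells in 96-well plates; compound added at one concentration; 48 h incubation; percent growth measured; values under 10 scored active.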 Unmarked numbers belong to inactive results. The source made the active and inactive calls.

Regarding `COc1ccc(N=Nc2c(N)nn3c(N)c(C#N)c(-c4ccccc4)nc23)cc1`, the growth in assay [1] was 24.4%; in assay [2], 71.8%; in assay [3], 28.5%; in assay [4], 9.1% (active); in assay [5], 8.34% (active); in assay [6], 11.6%. The growth is 39.4% in [7]; -3.46% (active) in assay [8]; 71% in assay [9]; 74.2% in assay [10]; 70.8% in [11]; 60.9% in assay [12]. Also, the growth in assay [13] is -15.8% (active); in assay [14] it was 27.1%; in assay [15] it was 21%; in assay [16], 28.2%; in assay [17], 34.2%; in assay [18], 36.3%. For the same compound, the growth in [19] is 54.9%; in assay [20] it was 66.6%.

For `COc1ccc(-n2c(NC(=O)N3CCN(C)CC3)c(C#N)c3ccccc32)cc1`, the growth in assay [1] was 41.2%; in assay [2] it was 58.6%; in assay [3], 38.5%; in assay [4], 29.6%; in assay [5], -9.29% (active); in assay [6] it was 29.1%. In addition, the growth in [7] is 47.1%; in [8], 14.3%; in [9], 60.3%; in assay [10], 54.4%; in assay [11] it was 57.5%; in assay [12], 84.2%. Further, the growth was -4.12% (active) in assay [13]; 52.9% in assay [14]; 41.9% in assay [15]; 58.2% in [16]; 37.4% in assay [17]; 50.9% in [18]. The growth was 9.35% (active) in assay [19] and 68.8% in assay [20].

`CCC1(OC(=O)c2ccccc2SSCCOC(=O)CCCCC2SCC3NC(=O)NC32)C(=O)OCc2c1cc1n(c2=O)Cc2cc3ccccc3nc2-1` (stereo not given): the growth in assay [1] was 35.3%; in [2], 52.8%; in assay [3], 55.8%; in [4], 82.5%; in assay [5], 82%; in assay [6], 38.5%. In addition, the growth is 5.6% (active) in assay [7]; 29.4% in assay [8]; 12.8% in assay [9]; 40.1% in assay [10]; 64.7% in [11]; 67.8% in assay [12]. Also, the growth in [13] is 81.3%; in assay [14], 36.7%; in assay [15], 36.2%; in assay [16] it was 37.4%; in assay [17], 21.1%; in assay [18] it was 17.7%. Moreover, the growth is 33.9% in assay [19] and 96% in assay [20].

On to `COc1ccc(C(=O)NNC(=O)CSc2nc3sc4c(c3c(=O)n2-c2ccc(Cl)cc2)CCCC4)cc1`, for which the growth in [1] is 89%; in assay [2] it was 56.7%; in assay [3] it was 60.3%; in assay [4], 44%; in assay [5], 82.2%; in assay [6], 84.3%. Besides, the growth in assay [7] was 94.7%; in assay [8], -55.2% (active); in [9] it was 100%; in assay [10], 77.4%; in [11] it was 76.3%; in [12], 91.2%. For the same compound, the growth in assay [13] was 44.5%; in assay [14] it was 63.3%; in assay [15], 42.3%; in assay [16], 80.6%; in [17], 46.8%; in assay [18] it was 26.1%. Besides, the values for the growth in assay [19] and in [20] were 55.5% and 72.5%, respectively.

In the case of `COc1cccc2nc(Nc3cccc(NC(=O)c4ccc(CN5CCN(C)CC5)c(C(F)(F)F)c4)c3)ccc12`, the growth was -83.5% (active) in assay [1]; 2.54% (active) in assay [2]; -96.4% (active) in assay [3]; -97.9% (active) in assay [4]; -98.5% (active) in [5]; -54.4% (active) in assay [6]. Moreover, the growth was -95.1% (active) in assay [7]; -100% (active) in [8]; -83.1% (active) in assay [9]; -85.2% (active) in [10]; -79.1% (active) in [11]; -69.3% (active) in assay [12]. Further, the growth in assay [13] is -97.5% (active); in assay [14] it was -100% (active); in assay [15], -73.7% (active); in assay [16], -50.9% (active); in assay [17], -100% (active); in assay [18], -99.1% (active). In addition, the growth in assay [19] and in [20] was -100% (active) throughout.

In the case of `COc1ccc2[nH]c(O)c(N=NC(=O)c3ccc4nc(-c5ccc(Cl)cc5)[nH]c4c3)c2c1`, the growth in [1] is 65.6%; in assay [2], 41.8%; in assay [3], 33.4%; in assay [4] it was 23.9%; in assay [5], 43.4%; in assay [6] it was 27.3%. In addition, the growth is 103% in assay [7]; 67.6% in assay [8]; 100% in assay [9]; 59.4% in [10]; 105% in assay [11]; 86.1% in assay [12]. Moreover, the growth in assay [13] was 93.8%; in [14], 29.6%; in assay [15], -30.5% (active); in [16], 58.9%; in assay [17] it was 96.2%; in assay [18] it was 69.8%. Further, the growth in assay [19] is 24.6%; in assay [20] it was 37.2%.

Take `CC(=O)c1c2c(c3ccc4c5ccccc5ccc4n13)C(=O)c1ccccc1C2=O`: the growth in assay [1] was 102%; in assay [2], 103%; in [3], -49.5% (active); in assay [4], 77.3%; in assay [5], 59.6%; in [6], 98%. Further, the growth in assay [7] was 92.5%; in [8], 77.6%; in assay [9], 97.5%; in [10], 65.7%; in assay [11], 81.6%; in [12], 107%. In addition, the growth is 93.8% in assay [13]; 65.4% in assay [14]; 82.9% in assay [15]; 77.5% in assay [16]; 63.7% in assay [17]; 87% in assay [18]. In addition, the figures for the growth in [19] and in assay [20] were 64.5% and 101%, respectively.
